The values below come from PubChem BioAssay AID652217 (Sanford-Burnham Center for Chemical Genomics, 2013).

Out of some 1,800 compounds screened, about 240 (13%) were called active. Cut-off read from the data, not from the text of the source: active = inhibition above about 40%; inactive = the rest. Not all results are given here.

For the test, the target named is NEDD8-conjugating enzyme Ubc12 (Homo sapiens) + NEDD8-activating enzyme E1 regulatory subunit (Homo sapiens) (UniProt P61081+Q13564). The experiment in a line: blockade of NEDD8 conjugation to cullin – biochemical, TR-FRET, single concentration, confirmation (AID 652217).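 Note: neddylation substrate is the cullin 1 ring ligase complex with SKP2.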 The note with it: TR-FRET cullin neddylation biochemical assay; at 25 µM; stronger effect = higher value. A general note: In TR-FRET formats the signal depends on donor and acceptor labels being close together.
Sequence of NEDD8-conjugating enzyme Ubc12 (Homo sapiens) + NEDD8-activating enzyme E1 regulatory subunit (Homo sapiens) (P61081 whole entry, looked up): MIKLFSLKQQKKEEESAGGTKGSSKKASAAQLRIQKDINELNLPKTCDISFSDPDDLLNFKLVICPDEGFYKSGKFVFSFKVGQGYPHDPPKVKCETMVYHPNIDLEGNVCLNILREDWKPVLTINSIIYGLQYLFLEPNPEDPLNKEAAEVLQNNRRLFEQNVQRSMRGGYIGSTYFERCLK
Sequence of NEDD8-conjugating enzyme Ubc12 (Homo sapiens) + NEDD8-activating enzyme E1 regulatory subunit (Homo sapiens) (Q13564 whole entry, looked up): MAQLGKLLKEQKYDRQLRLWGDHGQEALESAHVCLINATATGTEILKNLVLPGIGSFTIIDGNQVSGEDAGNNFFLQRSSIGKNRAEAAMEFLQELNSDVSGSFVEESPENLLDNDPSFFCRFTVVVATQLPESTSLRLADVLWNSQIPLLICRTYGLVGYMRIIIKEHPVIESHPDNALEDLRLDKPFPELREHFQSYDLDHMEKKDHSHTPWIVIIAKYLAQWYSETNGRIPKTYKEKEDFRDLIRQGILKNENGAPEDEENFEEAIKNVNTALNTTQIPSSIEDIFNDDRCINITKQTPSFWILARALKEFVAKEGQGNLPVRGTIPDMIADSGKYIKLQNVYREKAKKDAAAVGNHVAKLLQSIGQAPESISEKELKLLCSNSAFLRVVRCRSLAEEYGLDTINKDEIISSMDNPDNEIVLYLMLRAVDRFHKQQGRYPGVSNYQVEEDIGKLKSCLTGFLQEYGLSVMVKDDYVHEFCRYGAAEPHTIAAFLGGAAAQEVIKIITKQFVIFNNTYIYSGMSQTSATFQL
Turning to `COc1ccc(N(CC(=O)N/N=C/c2cccc3c2OCCO3)S(=O)(=O)c2ccc(NC(C)=O)cc2)cc1`, the inhibition is 42.7% (active).
The same measure for `CCOc1ccc2[nH]c(=O)c(CN(Cc3nnnn3Cc3ccccc3)CC3CCCO3)cc2c1` (stereo not given): 15.2% (inactive).
Turning to `COc1cccc(/C=C/C(=O)OCC(=O)N2CCCc3ccccc32)c1`, the inhibition was 38.8% (inactive).
As for `O=C1c2cccc3cccc(c23)N1CN1CCN(c2ccccn2)CC1`, the inhibition was 28.8% (inactive).
With `CC(=O)Nc1nc(C)c(-c2csc(Nc3ccc(S(N)(=O)=O)cc3)n2)s1` the figure was 79.2% (active).
The same measure for `c1ccc(-c2[nH]ncc2-c2nc3ccccc3[nH]2)cc1`: 34.5% (inactive); for `CCN(CC)c1ccc(/C=N/NC(=O)CNC(=O)c2cccs2)cc1`: 54.1% (active).
With `CN(C)c1ccnc2sc(C(=O)c3ccccc3)c(N)c12` the figure was 33.9% (inactive); with `CCOC(=O)c1cnc2nc(SCc3ccccc3Cl)[nH]n2c1=O`, 20% (inactive); with `CCN(/N=C/c1ccc(N(C)C)cc1)c1nc2ccccc2[nH]1`, 42.9% (active).
`COc1cc2ccccc2cc1C(=O)Nc1ccncc1`: the inhibition is 39.2% (inactive).
Consider `CCOCCCNC(=O)C(NC(=O)c1ccccc1O)c1ccccc1` (stereo not given), for which the inhibition is 39.4% (inactive).
As for `COc1cc2cc(C(=O)N/N=C/c3cccc(OC)c3OC)[nH]c2cc1OC`, the inhibition was 41.9% (active).
Consider `O=C(NNC(=S)NC1CC2CCC1C2)c1ccc(Cl)cc1` (stereo not given), for which the inhibition is 7.17% (inactive).
With `CC(C(=O)NC1CCCCC1)N1C(=O)c2cccc3cccc1c23` (stereo not given) the figure was 39.8% (inactive).
The same measure for `CC(=O)NNC(=O)c1csc(Cc2c(Cl)sc3ccc(Cl)cc23)n1`: -2.26% (inactive).
The same measure for `CS(=O)(=O)c1ccc2nc(NC(=O)c3ccc(Cl)nc3)sc2c1`: 66% (active); for `COC(=O)C1=CN(Cc2ccc(OC)cc2)C=C(C(=O)OC)C1c1ccc(O)c(OC)c1`: 33% (inactive); for `CC(=O)c1ccc(Nc2nc(C(N)c3ccccc3)cs2)cc1` (stereo not given): 32.9% (inactive).
Regarding `NNC(=O)c1oc2nc(-c3ccccc3)cc(-c3ccco3)c2c1N`, the inhibition was 14.3% (inactive).
For `C=CCNC(=O)c1ccc2c3n(nc2c1)-c1ccc(C)cc1CO3`, the inhibition is 47.4% (active).
With `COc1cccc(Cn2cc(/C=N/NC(=O)c3cc(O)cc(O)c3)c3ccccc32)c1` the figure was 41.7% (active); with `O=C(O)c1ccc2c(=O)n3c(nc2c1)/C(=C/c1ccc(OC(F)F)cc1OC(F)F)CC3`, 43.2% (active); with `CCOc1cc(/C=N/Nc2cc(C)nc3ccc(C)cc23)ccc1O`, 40.1% (active).
With `CCN(CC)c1ccc(/C=N/Nc2nc(C)cc(=O)[nH]2)cc1` the figure was 28.2% (inactive).
The same measure for `O=C1NC(c2ccncc2)Nc2sc3c(c21)CCCC3` (stereo not given): 39.4% (inactive); for `Cc1ccc2occ(/C=N/NC(=O)c3ccccc3C)c(=O)c2c1`: 24% (inactive); for `O=C(N/N=C/c1ccccc1O)C1CCCC1`: 38.7% (inactive).
For the compound `Nc1nnnn1CC(=O)N/N=C/c1ccc(-c2cccc(Cl)c2)o1`, the inhibition is 22.7% (inactive).
With `CN(C)c1ccc(/C=N/Nc2cc(N3CCOCC3)nc(N3CCOCC3)n2)cc1` the figure was 14.8% (inactive); with `O=C(c1ccc(Cl)cc1)N1N=C(c2ccccn2)CC1(O)C(F)(F)F` (stereo not given), 1.98% (inactive); with `Cc1noc(C)c1COc1ccc2ccc(=O)oc2c1`, 33.5% (inactive).
Take `COc1ccc(Br)cc1/C=N/Nc1ccc(Cl)c(C(=O)O)c1`: the inhibition is 37.5% (inactive).
The same measure for `C[C@H](O)[C@@H]1C(=O)N2CCc3c([nH]c4ccccc34)[C@@H]2C[C@@H]1N(C)C(=O)Nc1ccc(F)cc1`: 14.4% (inactive); for `N#Cc1ccc(/C=C2\CCn3c2nc2cc(C(=O)O)ccc2c3=O)cc1`: 54.8% (active).
The same measure for `Cc1ccc(-n2ncc3c(Nc4cccc(C(=O)O)c4)ncnc32)cc1`: 35.6% (inactive); for `COc1ccc2oc(C(=O)NCC(Cc3ccccc3)N(C)C)c(C)c2c1` (stereo not given): 39.6% (inactive).
The same measure for `O=c1cc(CN2CCCCCCC2)c2c(ccc3ccccc32)o1`: 14.7% (inactive); for `CC(=O)Nc1cc(-c2ccc(N3CCN(C)CC3)cc2)cn2c(-c3ccc(F)cc3)cnc12`: 45.5% (active); for `CC(=O)Oc1c(C(=O)c2nnc(C)o2)c(=O)n(Cc2ccccc2)c2ccccc12`: 38.8% (inactive).
For `CCOc1cc(C(=O)Nc2c(C)ccc3nsnc23)cc(OCC)c1OCC`, the inhibition is 27.9% (inactive).
With `COc1ccc(C2c3[nH]c4ccccc4c3CCN2CCCn2cccn2)cc1C` (stereo not given), the inhibition is 29.8% (inactive).
Turning to `CCOc1ccc2[nH]c(C(=O)N/N=C/c3cccc(OC)c3OC)cc2c1`, the inhibition is 44.6% (active).
For `Cc1ccc(C)c(NC(=O)NNC(=O)c2ccc3ccccc3c2O)c1`, the inhibition is 30.6% (inactive).
On to `O=C(Cn1cc(/C=N/NC(=O)c2cccc(C(F)(F)F)c2)c2ccccc21)Nc1ccc(F)cc1`, for which the inhibition is 20.1% (inactive).
Take `COc1cccc(C2c3[nH]c4ccccc4c3CCN2Cc2cccc(C)n2)c1` (stereo not given): the inhibition was 26.3% (inactive).
The same measure for `COc1cccc(C2CC(c3cccs3)=NN2C(=O)CSC2=NCCS2)c1OC` (stereo not given): -80.4% (inactive); for `CCOc1ccc2nc(NCCNC(=O)C(C)(C)C)c(C)cc2c1`: 34.1% (inactive); for `CCN1CCCC1CNc1ncnc2c1[nH]c1ccc(F)cc12` (stereo not given): 31% (inactive).
With `COCCCNc1nc2ccccc2nc1NS(=O)(=O)c1ccc(F)cc1` the figure was 29% (inactive).
With `Cc1noc(C)c1C(=O)OCC(=O)/C=C1\N(C)c2ccccc2C1(C)C`, the inhibition was 22.3% (inactive).
With `CCOc1ccc2[nH]c(=O)c(CN(Cc3nnnn3CCc3ccccc3)CC3CCCO3)cc2c1` (stereo not given) the figure was 12.7% (inactive); with `O=C(COc1ccccc1Cl)N1N=C(c2cccs2)CC1c1ccco1` (stereo not given), 37.1% (inactive); with `COC(=O)C1=CN(C)C=C(C(=O)OC)C1c1ccc(Cl)cc1Cl`, 20% (inactive).
With `C=CCn1c(COc2cccc3cccnc23)nnc1SCC(=O)OC` the figure was 36.7% (inactive).
`COc1ccc2[nH]c(C(=O)N/N=C/c3cc(OC)c(OC)c(OC)c3)cc2c1`: the inhibition is 49.6% (active).
With `Cc1ccc2cc(C#N)c(NCCNC(=S)NCCCN3CCOCC3)nc2c1` the figure was 33.7% (inactive); with `O=C(/C=C/c1cn(-c2ccccc2)nc1-c1ccc2c(c1)OCCO2)NCCCN1CCOCC1`, 33.2% (inactive).
On to `O=c1c2c(nc3cc(-c4cccc(Cl)c4)[nH]n13)CCCC2`, for which the inhibition is -10.4% (inactive).
The same measure for `Cc1nc2sc(C(=O)c3ccccc3)c(N)c2c2c1CCCC2`: 30.6% (inactive).

By inhibition is commonly meant the drop in the measured response relative to a control, in per cent.
